Assay results published in PubChem BioAssay (NCATS).
“And” between values parts separate entries of the source, which are not always exact repeats. Equal values may be shown once. Inconclusive results are not listed. For some assays here: Potency and affinity values are given separately. The source made the active and inactive calls.

Experiments:
[1] = Ebola virus entry assay, green fluorescence channel
[2] = Ebola virus entry assay, green fluorescence channel; remark: listed apart in the source
[3] = Ebola virus entry assay, ratio channel readout
[4] = Ebola virus entry assay, ratio channel
[5] = Ebola virus entry assay, green channel fluorescence
[6] = Ebola virus entry assay, blue channel fluorescence
[7] = Ebola virus entry assay, blue channel fluorescence; remark: listed apart in the source
[8] = biological target: T1, Hexokinase-4 (Homo sapiens) + Glucokinase regulatory protein (Homo sapiens) (UniProt P35557+Q14397); experiment: qHTS assay for inhibitors of recombinant human GCK-GKRP interaction: Diaphorase-coupled assay (AID 743205; active = well fitted curve in the direction sought with a large enough effect); conditions: G6PDH/diaphorase resorufin fluorescence; series mostly up to 57.5 µM
Procedure, shortened: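 GST-GCK (10 nM) with FLAG-GKRP (10 nM), 5 mM glucose and 0.4 mM ATP in pH 7.6 Hepes; compounds preincubated 20 min with substrate. G6PDH/diaphorase coupling converts resazurin to resorufin, read kinetically (ex 525/em 590 nm) for 30 min.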

[9] = biological target: T1, Hexokinase-4 (Homo sapiens) + Glucokinase regulatory protein (Homo sapiens); experiment: qHTS assay for inhibitors of recombinant human GCK-GKRP interaction: ADP-Glo assay (AID 743206; active = well fitted curve in the direction sought with a large enough effect;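 also: plate controls were DMSO plus enzyme for no effect and no enzyme for full effect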); conditions: ADP-Glo luminescence, 60 min, 0% = vehicle-only wells with enzyme present; series mostly up to 76.9 µM
Procedure, shortened: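 Pin-transferred compounds meet a 15 nM GST-GCK/15 nM FLAG-GKRP/2 uM S6P mix (dispense concentrations). ATP is then added to 0.4 mM final with 5 mM glucose, and the reaction runs 60 min at room temperature. ADP is quantified luminescently.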

[10] = biological target: T1, Hexokinase-4 (Homo sapiens) + Glucokinase regulatory protein (Homo sapiens); experiment: qHTS assay for inhibitors of recombinant human GCK-GKRP interaction: HTRF assay (AID 743207; active = well fitted curve in the direction sought with a large enough effect;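 also: 0% = DMSO with GCK present and -100% = DMSO wells lacking GCK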); conditions: recombinant GCK-GKRP HTRF binding, 60 min; series mostly up to 57.5 µM
Procedure, shortened: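 GST-GCK and FLAG-GKRP (5 nM each) were combined with 2 uM S6P in pH 7.1 Hepes/MgCl2/KCl/DTT buffer, then compound and anti-FLAG XL665/anti-GST K antibodies were added. After 60 min at room temperature, HTRF 665/615 nm emission was read.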

[11] = qHTS Assay for Identifying Gametocytocidal Compounds (AID 743244; active = well fitted curve in the direction sought with a large enough effect; also: potency is read from the fitted curve at half-maximal effect;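 as to max response: % is scaled to controls: 0 for no effect and ±100 for the full control effect; actives lower the fluorescent signal which means gametocytes are killed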); conditions: P. falciparum 3D7 stage III-V gametocytes, alamarBlue, 72 h; max response: active compounds read low
Procedure, shortened: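 Viability read-out was resazurin reduction (alamarBlue, 24 h) measured at Ex 525/Em 598 nm. Beforehand, late-stage (III-V) 3D7 P. falciparum gametocytes at 20,000 cells/well were incubated with compound 72 h at 37C under 5% CO2.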
For efficacy in this document: 0% is about no effect.

T1 sequence (P35557 whole entry, looked up): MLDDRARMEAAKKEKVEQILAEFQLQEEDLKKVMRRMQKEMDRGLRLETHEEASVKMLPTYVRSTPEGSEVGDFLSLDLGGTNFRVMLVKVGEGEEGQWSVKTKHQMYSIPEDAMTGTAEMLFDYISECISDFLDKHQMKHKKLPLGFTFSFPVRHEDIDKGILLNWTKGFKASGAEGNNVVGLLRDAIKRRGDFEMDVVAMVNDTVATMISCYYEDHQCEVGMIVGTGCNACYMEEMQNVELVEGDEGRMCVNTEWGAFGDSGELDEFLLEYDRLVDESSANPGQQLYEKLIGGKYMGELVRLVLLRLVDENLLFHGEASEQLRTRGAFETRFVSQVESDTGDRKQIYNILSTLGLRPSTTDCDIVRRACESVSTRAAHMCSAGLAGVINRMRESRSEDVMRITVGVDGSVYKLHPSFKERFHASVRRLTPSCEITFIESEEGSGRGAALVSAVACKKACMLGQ
T1 sequence (Q14397 whole entry, looked up): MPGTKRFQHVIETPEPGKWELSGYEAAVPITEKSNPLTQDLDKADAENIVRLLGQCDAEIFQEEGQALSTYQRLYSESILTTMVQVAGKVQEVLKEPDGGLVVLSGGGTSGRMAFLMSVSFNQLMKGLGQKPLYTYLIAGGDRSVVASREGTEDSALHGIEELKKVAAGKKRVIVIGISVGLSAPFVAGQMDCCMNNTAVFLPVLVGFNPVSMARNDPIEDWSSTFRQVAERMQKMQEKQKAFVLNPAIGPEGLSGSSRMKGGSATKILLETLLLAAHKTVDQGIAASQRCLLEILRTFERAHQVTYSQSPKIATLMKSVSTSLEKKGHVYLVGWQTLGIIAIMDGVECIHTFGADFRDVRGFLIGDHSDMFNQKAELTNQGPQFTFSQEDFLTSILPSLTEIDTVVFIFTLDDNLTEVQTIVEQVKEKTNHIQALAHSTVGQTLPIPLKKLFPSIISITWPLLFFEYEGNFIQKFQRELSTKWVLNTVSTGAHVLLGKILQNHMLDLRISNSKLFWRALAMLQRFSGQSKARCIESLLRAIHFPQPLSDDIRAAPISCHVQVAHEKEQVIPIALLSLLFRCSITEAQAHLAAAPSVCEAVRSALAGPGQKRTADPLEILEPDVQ

Cc1ccc(S(=O)(=O)NC(=O)NN2CCCCCC2)cc1
inactive: efficacy [1] -42.6% | outcome [2] | outcome [3] | outcome [4] | outcome [5]

CN[C@H]1CC[C@@H](c2ccc(Cl)c(Cl)c2)c2ccccc21
active: AC50 [6] 2 µM | AC50 [4] 1.58 µM
inactive: efficacy [1] -213% | outcome [2]

Cc1ccc(-n2nc(C(C)(C)C)cc2NC(=O)Nc2ccc(OCCN3CCOCC3)c3ccccc23)cc1
inactive: efficacy [1] 134%
active: AC50 [6] 25.1 µM | AC50 [4] 20 µM

Cc1ncc([N+](=O)[O-])n1CCO
inactive: efficacy [1] -56.3% | outcome [2] | outcome [3] | outcome [4] | outcome [5]

O=c1[nH]cnc2c1ncn2[C@H]1CC[C@@H](CO)O1
inactive: efficacy [1] -19.1% | outcome [2] | outcome [5]

N=c1nc(N2CCCCC2)cc(N)n1O
inactive: efficacy [1] -16.3% | outcome [2] | outcome [3] | outcome [5]

COC(=O)C1=C(C)NC(C)=C(C(=O)OC(C)C)C1c1cccc2nonc12 (stereo not given)
inactive: efficacy [1] -20.5% | outcome [2] | outcome [3] | outcome [4] | outcome [5]

CC1=C(/C=C/C(C)=C/C=C/C(C)=C/C(=O)Nc2ccc(O)cc2)C(C)(C)CCC1
active: AC50 [6] 39.8 µM
inactive: efficacy [1] -119% | outcome [4]

CCOC(=O)[C@H](CCc1ccccc1)N[C@@H](C)C(=O)N1Cc2ccccc2C[C@H]1C(=O)O
inactive: efficacy [1] 30.9% | outcome [2] | outcome [3] | outcome [4] | outcome [5]

Cc1[nH]cnc1CN1CCc2c(c3ccccc3n2C)C1=O
inactive: efficacy [1] -10.6% | outcome [7] | outcome [3] | outcome [6] | outcome [4] | outcome [5]

CCCCc1oc2ccccc2c1C(=O)c1cc(I)c(OCCN(CC)CC)c(I)c1
inactive: efficacy [1] 105% | outcome [2]
active: AC50 [6] 3.55 µM | AC50 [4] 2.82 µM

Cn1cc[nH]c1=S
inactive: efficacy [1] -16% | outcome [2] | outcome [6] | outcome [4] | outcome [5]

C=CC(=O)Nc1cc2c(Nc3ccc(F)c(Cl)c3)ncnc2cc1OCCCN1CCOCC1
inactive: efficacy [1] 99.2%
active: AC50 [6] 3.16 µM | AC50 [4] 2.82 µM

CCCCCCCCCCCCCCCC[N+](C)(C)CC
active: AC50 [6] 25.1 µM | AC50 [4] 11.2 µM
inactive: efficacy [1] -76.8%

CC[C@@H](CO)NC(=O)[C@@H]1C=C2c3cccc4[nH]cc(c34)C[C@H]2N(C)C1
inactive: outcome [8] | outcome [9] | outcome [10] | efficacy [1] -16.2% | outcome [5]
active: AC50 [6] 7.94 µM | AC50 [4] 10 µM

Cn1ccc2cc3c(cc21)CCN3C(=O)Nc1cccnc1
inactive: efficacy [1] -35.6% | outcome [6] | outcome [4] | outcome [5]

c1ccc2c(c1)OCC(C1=NCCN1)O2 (stereo not given)
inactive: outcome [8] | outcome [9] | outcome [10] | efficacy [1] 12.1% | outcome [6] | outcome [4] | outcome [5]
active: Potency [11] 6.31 µM and 3.55 µM

O=[N+]([O-])c1ccc(O)c2ncccc12
inactive: efficacy [1] -18.6% | outcome [5]
active: AC50 [6] 31.6 µM | AC50 [4] 28.2 µM

Cc1cccc(C)c1NC(=O)CN1CCN(CCCC(c2ccc(F)cc2)c2ccc(F)cc2)CC1
active: AC50 [6] 3.16 µM | AC50 [4] 3.16 µM
inactive: efficacy [1] 109%

CC/C=C(\C(=O)N[C@@H]1C(=O)N2C(C(=O)OCOC(=O)C(C)(C)C)=C(COC(N)=O)CS[C@H]12)c1csc(N)n1
inactive: efficacy [1] 11.1% and -32.9% | outcome [6] | outcome [4] | outcome [5]

CC(=O)[C@H]1CC[C@H]2[C@@H]3CC[C@H]4C[C@H](O)CC[C@]4(C)[C@H]3C(=O)C[C@]12C
inactive: outcome [8] | outcome [9] | outcome [10] | max response [11] -4.24% and 9.55% | efficacy [1] -24.6% | outcome [6] | outcome [4] | outcome [5]

CC(=O)SC[C@@H](C)C(=O)N1CCC[C@H]1C(=O)N[C@@H](Cc1ccccc1)C(=O)O
inactive: efficacy [1] 13.4% | outcome [6] | outcome [4] | outcome [5]

COC(=O)Nc1nc2ccc(C(=O)c3cccs3)cc2[nH]1
active: AC50 [6] 0.708 µM | AC50 [4] 0.708 µM
inactive: efficacy [1] 64.8%

CN1CC[C@H](c2c(O)cc(O)c3c(=O)cc(-c4ccccc4Cl)oc23)[C@H](O)C1
inactive: efficacy [1] 58.1% | outcome [6] | outcome [4]

CC(C)C[C@H](NC(=O)[C@H](CCc1ccccc1)NC(=O)CN1CCOCC1)C(=O)N[C@@H](Cc1ccccc1)C(=O)N[C@@H](CC(C)C)C(=O)[C@@]1(C)CO1
inactive: efficacy [1] -41%
active: AC50 [6] 0.316 µM | AC50 [4] 0.708 µM

N#CC(C#N)=Cc1ccc(O)c(O)c1
inactive: outcome [8] | outcome [9] | outcome [10] | max response [11] 25.4% | efficacy [1] -17.1% | outcome [6] | outcome [4] | outcome [5]

CC(C)Oc1ccc2c(=O)c(-c3ccccc3)coc2c1
inactive: efficacy [1] 27.1% and 23.5% | outcome [6] | outcome [4] | outcome [5]

CCCCOCCOCCOCc1cc2c(cc1CCC)OCO2
inactive: efficacy [1] -21% | outcome [6] | outcome [4] | outcome [5]

CCCN1CCC[C@@H]2Cc3[nH]ncc3C[C@H]21
inactive: outcome [8] | outcome [9] | outcome [10] | max response [11] -4.72% and 8.32% and 17.4% | efficacy [1] -15.1% | outcome [6] | outcome [4] | outcome [5]

Cn1cnc2c(F)c(Nc3ccc(Br)cc3Cl)c(C(=O)NOCCO)cc21
inactive: efficacy [1] 24.6% | outcome [6] | outcome [4] | outcome [5]

COc1cc2c(N3CCN(C(=O)Nc4ccc(OC(C)C)cc4)CC3)ncnc2cc1OCCCN1CCCCC1
active: AC50 [6] 11.2 µM | AC50 [4] 10 µM
inactive: efficacy [1] 52%
